A selection: hits, their analogues and other compounds. The true share with any hit is near 1.5%.
V-ATPase pHluor = alters yeast V-ATPase proton transport | actives 0.37% (n = 350,000) | S. cerevisiae, pHLuorin cytosolic pH fluorescence | AID 504577 | response, % at 10 µM; in the data active = response mostly above about 7.3%, no sharp cut-off; inactive = mostly below about 5.4%; also: actives read high
CRFBP-R2 block = antagonists of CRF-binding protein/CRF-R2 receptor complex; HEK293 CRF-R2/CRF-BP, CRF-induced calcium fluorescence; inhibition, % at 11.8 µM; actives 0.59% (n = 350,000); AID 588475;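 active = inhibition of the ligand-induced calcium signal above about 50% at the single tested concentration, limit read from the data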
CRFBP-R2 agonist = agonists of human CRF-binding protein/CRF-R2 receptor complex. HEK293 CRF-R2/CRF-BP, calcium dye fluorescence (FLIPR); percent of saturating CRF peptide response. activation, % at 13.2 µM. actives 0.46% (n = 350,000);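 active = activation of at least 50%, plus an integration ratio under a set limit after plate pattern correction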;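 also: plate controls were neutral control wells without compound for no effect and CRF at EC100 for full effect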
NTR1 ag = activates human neurotensin receptor 1. P30989. NTR1-U2OS beta-arrestin-GFP spot imaging, agonist mode. activation, % at 20 µM. actives 0.17% (n = 330,000). AID 493036;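 active = activation at or above 40% of the spot to cytoplasm intensity ratio, with at least 20 cells analyzed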;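 also: 0% = DMSO without peptide and 100% = 100 nM NTR1 peptide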
Target sequence (P30989 whole entry, looked up): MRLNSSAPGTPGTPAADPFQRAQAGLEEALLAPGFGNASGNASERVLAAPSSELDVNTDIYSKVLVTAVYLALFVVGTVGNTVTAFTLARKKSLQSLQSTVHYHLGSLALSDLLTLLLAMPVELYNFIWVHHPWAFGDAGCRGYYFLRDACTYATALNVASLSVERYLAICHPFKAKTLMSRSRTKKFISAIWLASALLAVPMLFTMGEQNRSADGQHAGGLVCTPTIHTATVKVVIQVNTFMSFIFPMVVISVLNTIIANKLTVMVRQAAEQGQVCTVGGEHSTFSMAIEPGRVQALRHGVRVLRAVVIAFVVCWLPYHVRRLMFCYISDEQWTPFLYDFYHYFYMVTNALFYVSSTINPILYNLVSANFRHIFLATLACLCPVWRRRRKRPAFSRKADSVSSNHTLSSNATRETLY
* marks the source's active call; other numbers are inactive results.

Results for COc1cccc(/C=N/NC(=O)CNC(=O)/C=C\c2ccccc2)c1O ?
V-ATPase pHluor: 7; CRFBP-R2 block: -12; CRFBP-R2 agonist: -1; NTR1 ag: 62*

Results for CCOc1cc(S(=O)(=O)n2cc(-c3ccc(F)cc3)c(N)n2)cc(OCC)c1OCC ?
V-ATPase pHluor: 0; CRFBP-R2 block: 3; CRFBP-R2 agonist: 1; NTR1 ag: 4

How did COc1ccc(CC(=O)O/N=C(\N)c2cccc([N+](=O)[O-])c2)cc1 do in these assays?
V-ATPase pHluor: -1; CRFBP-R2 block: 67*; CRFBP-R2 agonist: -3; NTR1 ag: 0

What do the screens show for `COc1ccc(NC2CCCN(C(=O)c3cccc(C)n3)C2)cc1OC` (stereo unspecified)?
V-ATPase pHluor: 0; CRFBP-R2 block: 103*; CRFBP-R2 agonist: 1; NTR1 ag: -1

Results for Cc1cc([N+](=O)[O-])ccc1NCc1ccc2c(c1)OCCO2 ?
V-ATPase pHluor: -1; CRFBP-R2 block: 53*; CRFBP-R2 agonist: -2; NTR1 ag: -1

How did COc1cc(C(=O)N2CCN(c3ccccc3)CC2)c([N+](=O)[O-])cc1OC do in these assays?
V-ATPase pHluor: -1; CRFBP-R2 block: 1; CRFBP-R2 agonist: 3; NTR1 ag: 1

How did NS(=O)(=O)c1ccc(CCNC(=O)Cc2cccs2)cc1 do in these assays?
V-ATPase pHluor: 0; CRFBP-R2 block: -6; CRFBP-R2 agonist: -1; NTR1 ag: 0

How did CCOCCCNC(=O)c1cc2c(=O)n3cccc(C)c3nc2n1C do in these assays?
V-ATPase pHluor: 16*; CRFBP-R2 block: -11; CRFBP-R2 agonist: -6; NTR1 ag: 0

How did CN(C)c1ccc(/C=C(/C#N)C(=O)NCc2ccccc2)o1 do in these assays?
V-ATPase pHluor: 3; CRFBP-R2 block: -99; CRFBP-R2 agonist: 108*; NTR1 ag: -4

Results for O=C1c2ccccc2C(=O)N1CCCCON1C(=O)c2ccccc2C1=O ?
V-ATPase pHluor: 0; CRFBP-R2 block: -12; CRFBP-R2 agonist: -9; NTR1 ag: 1

How did Cc1ccccc1Oc1cc(NC(=O)CCCn2nc(C)c([N+](=O)[O-])c2C)cc([N+](=O)[O-])c1 do in these assays?
V-ATPase pHluor: -3; CRFBP-R2 block: 51*; CRFBP-R2 agonist: 7; NTR1 ag: 11

What do the screens show for `COc1ccc(Cl)cc1NC(=O)c1ccoc1C`?
V-ATPase pHluor: 1; CRFBP-R2 block: 80*; CRFBP-R2 agonist: -2; NTR1 ag: 0

Results for CCCCNC(=O)CCn1c(=O)c2ccccc2n(Cc2ccc(Cl)cc2)c1=O ?
V-ATPase pHluor: -1; CRFBP-R2 block: 7; CRFBP-R2 agonist: 0; NTR1 ag: 3

How did CN(C(=O)Cn1nc(C(=O)O)c2ccccc2c1=O)C1CCCCC1 do in these assays?
V-ATPase pHluor: -2; CRFBP-R2 block: 6; CRFBP-R2 agonist: 0; NTR1 ag: 0

How did COc1cc(/C=C2/CC/C(=C/c3ccc(O)c(OC)c3)C2=O)ccc1O do in these assays?
V-ATPase pHluor: -1; CRFBP-R2 block: -132; CRFBP-R2 agonist: 167*; NTR1 ag: 18

What do the screens show for `CCOc1ccccc1N(CC(=O)N1CCOCC1)S(=O)(=O)c1ccccc1`?
V-ATPase pHluor: 5; CRFBP-R2 block: -127; CRFBP-R2 agonist: 291*; NTR1 ag: 0

How did CC(=O)Nc1ccc(S(=O)(=O)NCc2nc(-c3cccc(C)c3)no2)cc1 do in these assays?
V-ATPase pHluor: -2; CRFBP-R2 block: 4; CRFBP-R2 agonist: 2; NTR1 ag: 1

Results for C=CCOc1ccc(C2C(C#N)=C(N)N(N(C)C)C3=C2C(=O)CCC3)cc1 (stereo unspecified) ?
V-ATPase pHluor: -4; CRFBP-R2 block: -2; CRFBP-R2 agonist: 0; NTR1 ag: -2

How did O=C(NCC1CCCN(Cc2ccc3nonc3c2)C1)c1cccc(C(F)(F)F)c1 (stereo unspecified) do in these assays?
V-ATPase pHluor: -1; CRFBP-R2 block: 1; CRFBP-R2 agonist: 1; NTR1 ag: 0

What do the screens show for `O=c1cc(C(F)(F)F)[nH]c2ccc(OC(F)(F)F)cc12`?
V-ATPase pHluor: -4; CRFBP-R2 block: 69*; CRFBP-R2 agonist: 50; NTR1 ag: 2

What do the screens show for `Cc1onc(-c2ccccc2)c1C(=O)N/N=C/c1cc(Br)c(Br)o1`?
V-ATPase pHluor: -2; CRFBP-R2 block: 103*; CRFBP-R2 agonist: 2; NTR1 ag: 9

What do the screens show for `CSc1ncccc1C(=O)N(C)CC(=O)Nc1cccc(F)c1`?
V-ATPase pHluor: -3; CRFBP-R2 block: 100*; CRFBP-R2 agonist: 0; NTR1 ag: 0

What do the screens show for `CNc1nc(-c2c(C)[nH]c3ccc(OC)cc23)cs1`?
V-ATPase pHluor: -2; CRFBP-R2 block: 88*; CRFBP-R2 agonist: 8; NTR1 ag: -1

Results for O=C(NCc1ccc(F)cc1)c1cccc2c1C(=O)c1ccc(N3CCC(Cc4ccccc4)CC3)cc1S2(=O)=O ?
V-ATPase pHluor: -4; CRFBP-R2 block: -51; CRFBP-R2 agonist: 126*; NTR1 ag: 0
